According to PubChem BioAssay (NCI):
About 83,000 compounds went through this panel and 20% of them were active in at least one assay; those are over-represented in the sample as a whole.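 Values shown are percent growth following 48 h exposure of cells in 96-well plates to a single concentration of compound; below 10 was considered active.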 Unmarked numbers belong to inactive results. Active and inactive are the calls of the source.

Tests used:
Assay in all cases: NCI-60 one-dose screen, 48 h (100 = growth as untreated, 0 = no growth, -100 = all killed)
Details in all cases: 10 µM unless noted
[1] = test system: DU-145 prostate
[2] = test system: K-562 leukemia
[3] = test system: MALME-3M melanoma
[4] = test system: MDA-MB-231 breast
[5] = test system: RXF 393 renal
[6] = test system: SF-268 CNS
[7] = test system: SF-295 CNS
[8] = test system: SF-539 CNS
[9] = test system: UACC-257 melanoma
[10] = test system: M14 melanoma
[11] = test system: HCT-15 colon
[12] = test system: HT29 colon
[13] = test system: SNB-75 CNS
[14] = test system: SNB-19 CNS
[15] = test system: U251 CNS
[16] = test system: PC-3 prostate
[17] = test system: SK-MEL-5 melanoma
[18] = test system: UACC-62 melanoma
[19] = test system: LOX IMVI melanoma
[20] = test system: SK-MEL-28 melanoma

Compound	growth [1]	growth [2]	growth [3] [%]	growth [4]	growth [5]	growth [6] [%]	growth [7]	growth [8]	growth [9]	growth [10]	growth [11]	growth [12]	growth [13]	growth [14] [%]	growth [15] [%]	growth [16] [%]	growth [17]	growth [18] [%]	growth [19]	growth [20] [%]
COC(=O)[C@@H](C)C[C@H](Cc1ccccc1)NC(=O)c1nc([C@@H](C[C@H](C(C)C)N(C)C(=O)[C@@H](NC(=O)[C@H]2CCCCN2C)C(C)C)OC(C)=O)sc1C	5.34% (active)	8.3% (active)	54	-11.6% (active)	44.4%	17.6	15.4%	-16.5% (active)	59.9%	-43.4% (active)	12.9%	4.71% (active)	12.7%	24.3	14.6	28.9	-39.2% (active)	30.2	12.4%	66.1
C/C(=C\c1ccn(-c2ccccc2N)n1)[C@@H]1C[C@@H]2O[C@]2(C)CCC[C@H](C)[C@H](O)[C@@H](C)C(=O)C(C)(C)[C@@H](O)CC(=O)O1	-17.8% (active)	14.6%	41.7	21.9%	-3.76% (active)	30.3	13.8%	-12% (active)	62.3%	2.49% (active)	16.6%	15.1%	-4.54% (active)	29.1	27.2	14.3	12.2%	19.9	28.5%	58.8
O=[N+]([O-])CC(O)C(Cl)(Cl)Cl (stereo not given)	117%	113%	97.5	122%	116%	101	102%	92.6%	111%	104%	102%	111%	81.1%	106	99.1	94.9	107%	107	99.8%	102
COc1ccc(C(O)(C(=O)O)c2ccc(OC)cc2)cc1	104%	87.8%	105	85.7%	109%	95.3	87.1%	86.8%	90.6%	86.2%	95.7%	81.4%	101%	96.9	93.9	77.8	93.6%	85.7	93.6%	103
CCCC(C)C1(CC)C(=O)NC(=O)N(C)C1=O (stereo not given)	107%	102%	90.1	107%	119%	100	102%	96.4%	83.6%	101%	107%	94.6%	98.8%	104	92.1	85.8	89.1%	90.8	98.6%	116
COc1cc([C@@H]2c3cc4c(cc3[C@H](OC(C)=O)[C@H]3COC(=O)[C@H]23)OCO4)cc(OC)c1OC	1.84% (active)	9.74% (active)	68.9	23.7%	54.9%	37	10.6%	-11% (active)	75.9%	6.87% (active)	9.64% (active)	5.66% (active)	41.4%	39.4	18.9	30.2	-17.6% (active)	43.2	18.7%	64.3
Fc1ccc(C2=CCNCC2)cc1	111%	108%	95.5	80.7%	97.7%	96.8	77.8%	93.4%	-21.6% (active)	98.9%	109%	109%	84.1%	109	96.9	101	91.9%	86.4	90.1%	107
NC(CCl)CCl	105%	116%	92.6	102%	107%	103	93.9%	95.1%	102%	94.6%	87.3%	97.8%	90.3%	105	99.8	104	99.4%	99.9	106%	98.3
Clc1cccc(Cl)c1Cl	101%	84.9%	103	117%	122%	97.5	95.1%	100%	86.6%	94.7%	101%	82.8%	93.8%	118	98.4	103	105%	99.8	101%	109
O=C1OCCC1Br (stereo not given)	106%	80.9%	97.8	103%	114%	108	105%	95.6%	83%	109%	98.7%	97.3%	89.9%	104	92.2	99.5	103%	103	97.4%	99.5
C/C(=C\c1ccn(-c2ccc(N)cc2)n1)[C@@H]1C[C@@H]2O[C@]2(C)CCC[C@H](C)[C@H](O)[C@@H](C)C(=O)C(C)(C)[C@@H](O)CC(=O)O1	-8.99% (active)	11.4%	36.7	33.5%	-0.234% (active)	37.4	18.6%	-2.33% (active)	59.5%	-17% (active)	20%	15.4%	3.99% (active)	33.3	25.9	13.2	10.9%	19.7	29.5%	59.4
C[S+]1C=Cc2ccccc2C1c1ccc(Cl)cc1 (stereo not given)	99.8%	78.8%	103	103%	74.8%	47.1	68%	104%	92.5%	83.6%	96.8%	84.9%	-70.7% (active)	110	67	73.5	99.3%	95.8	91.1%	103
O=C1C2CC=CCC2C(=O)N1SC(Cl)(Cl)Cl (stereo not given)	109%	45.1%	81.8	103%	63.6%	104	134%	91.3%	105%	92.1%	67.3%	89.2%	104%	91.5	98.8	81.9	94.1%	93.6	78.6%	132
O=C(Nc1ccc([N+](=O)[O-])cc1)C(Cl)(Cl)Cl	96.7%	98.2%	97.6	95%	116%	97.6	96.9%	94.2%	96.7%	94.1%	80.8%	101%	96.6%	94.7	93.9	95.1	99.4%	84.9	63.3%	103
CC(C)=CCc1c(O)c(C(=O)CC(C)C)c(O)c2c(-c3ccccc3)cc(=O)oc12	61.9%	28%	56.9	5.93% (active)	74.1%	52.1	43.4%	68.9%	58.1%	61%	30.3%	66.5%	81.3%	42.1	41.3	19.6	-41.3% (active)	12.2	68.2%	39.2
CCCOC(=O)N[C@H]1CCc2c(Br)c(OC)c(OC)c(OC)c2-c2ccc(SC)c(=O)cc21	-15.7% (active)	10.1%	38.4	-13.4% (active)	13.8%	17.8	5.54% (active)	0.697% (active)	64.5%	-26.3% (active)	7.9% (active)	12.2%	19.6%	23.1	17.6	21.1	-29.9% (active)	17.8	8.1% (active)	64.7
